Bioassay records as filed in PubChem BioAssay.
A selection: hits, their analogues and other compounds. The true share with any hit is near 3.2%.
A549 tox – kills or reduces viability of A549 cells in Nrf2 counter-screen | Potency, µM (highest dose often 46 µM), for the others: top-dose activity change, negative = cytotoxicity, usual class: inhibitors | A549 ARE-Fluc cells, CellTiter-Fluor viability, 18-24 h | 0.16% of 390,000 active | AID 504648; note: potency is the fitted concentration of half-maximal effect; % is set by controls: 0 for no effect and ±100 for the full control effect
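A549 ARE_Fluc cells in 5% FBS OPTI-MEM were exposed to compounds in concentration-response for 18-24 h at 37 deg C. Viability was read by CellTiter-Fluor fluorescence (Ex 405/Em 525) after 30 min, before the luciferase read.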
Nrf2 ARE act – Nrf2 pathway activation | 0.31% of 410,000 active | AREc32 ARE-luciferase reporter (MCF7-derived line), luminescence, 24 h | Potency, µM (titrated, usually from 46.1 µM), for the others: at the highest dose activation, usual class: activators; note: potency is the fitted concentration of half-maximal effect; % of control where 0% means no effect; nearly all actives have a fitted effect of over 65% in size
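For detection, Steady-Glo was added and plates sat 30 min at RT; before that, AREc32_Fluc cells grown overnight in OPTI-MEM/5% FBS had been treated with 23 nL compound for 24 hr at 37 deg C.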
p53 reactivation – mutant p53 re-activation in reporter cells; H1299 p53-A138V BP100-luciferase reporter, luminescence, 24 h; Potency, µM (top dose mostly 92.2 µM), inactives show at the highest dose activity change, positive = activation, most hits filed as activators; 0.063% of 320,000 active; AID 504706; note: potency is the fitted concentration of half-maximal effect; % of control where 0% means no effect; nearly all actives have a fitted effect of over 45% in size
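p53-null H1299 cells stably carrying temperature-sensitive p53-A138V and a BP100-luciferase reporter were pinned with compounds (4-point, 1:5 series) and held 24 hrs at 37 deg C. Luminescence was read 10 min after detection reagent.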
Nrf2 inh – Nrf2 pathway inhibition. A549 ARE-Fluc reporter, luciferase luminescence, 18-24 h. Potency, µM (top dose mostly 46 µM), for the others: at the highest dose activity change, negative = inhibition, usual class: inhibitors. 2.1% of 360,000 active; note: potency is the fitted concentration of half-maximal effect; % is set by controls: 0 for no effect and ±100 for the full control effect; nearly all actives have a fitted effect of over 60% in size
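Cells were seeded and rested 2 h, then exposed to compounds for 18-24 h. CellTiter-Fluor was read first as a viability measure. BugLite was added 15 min before the final luminescent read of ARE-luciferase activity in A549 cells.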
BRCA1 expr act – activators of BRCA1 expression | MCF7-BRCA1-FFLuc reporter, luminescence, 48 h; response scale: scaled: vehicle 0%, 10 µM genistein 100% | Potency, µM (top dose mostly 46.1 µM), for the others: top-dose activation, most hits filed as activators | 1.1% of 380,000 active | AID 624202; note: potency is the fitted concentration of half-maximal effect; nearly all actives have a fitted effect of over 80% in size
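Cells: MCF7-BRCA1-FFLuc, 2000/well. Exposure: 48 h, 37 °C, 5% CO2. Read: luminescence, 15 min post-substrate. Controls: genistein 10 microM (maximal activation), DMSO (neutral).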
IL2 activator – IL-2 activation; activation, % (series mostly up to about 46 µM); IL-2 activation reporter assay, cell-based qHTS; stimulated with anti-CD3/CD4/CD28 beads; in transgenic mouse T cells; 0.065% of 360,000 active; in the data active = activation above about 50%; inconclusive = mostly about 30% to 49%; note: 0% is about no effect
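First, unstimulated transgenic mouse T cells were exposed to compound for 60 min. Next, anti-CD3/anti-CD4-coated beads with anti-CD28 were added. Finally, after 18 h at 37 degrees C, EGFP and DsRed were imaged.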
* = called active by the depositor; ? = inconclusive; nt = no result shown; [ ] = another dose, or the depositor's remark. Unless noted, calls come from the whole dose curve; as a rule, active = well fitted curve in the direction sought with a large enough effect; inconclusive = small, poorly fitted or top-dose-only effect, or another doubt; inactive = no such curve, though single readings can be large; an effect the other way counts as inactive or inconclusive.

SMILES | A549 tox | Nrf2 ARE act | p53 reactivation | Nrf2 inh | BRCA1 expr act | IL2 activator
Cc1cccc(-c2nnc(SCC(=O)N3CCCCC3)o2)c1 | -7.0% | 4.6% | nt | ? | nt | nt
Cc1sc2ncnc(N3CCC(C(=O)Nc4ccc(Cl)cc4Cl)CC3)c2c1C | -4.9% | -0.3% | -2.6% | ? | -31.7% | -4.3
CC1CCc2c(sc(NC(=O)C3CCCO3)c2C#N)C1 (stereo unspecified) | 3.4% | 2.9% | 8.4% | ? | 10µM* | 1.4
COC(=O)c1cc(=O)n(-c2ccc(F)cc2)c(=Nc2ccc(F)cc2)s1 | ? | -5.8% | -16.5% | 20.6µM* | -74.2% | -3.0
Cc1cc(C)nc(N/N=C/C(Cl)=C/c2ccccc2)n1 | -5.0% | 4.4% | 16.7% | 0.4% | 10µM* | -3.1
CCN(Cc1ccccc1)C(=O)Cn1c(=O)n(-c2ccccc2)c(=O)c2c1c1cc(C)ccc1n2C | -13.2% | -0.6% | nt | ? | -13.6% | nt
COc1ccccc1C(=O)Nc1ccncc1 | -0.5% | -1.9%[9.22 µM] | nt | -19.4% | 11.7% | -1.6
COc1ccc(NC(=O)c2c(-c3ccc(C)cc3)nnc3ccccc23)c(OC)c1 | -1.8% | 2.9% | nt | ? | nt | nt
Cc1cc(C)c(OCCOCCn2c(-c3ccc(Cl)cc3)nc3ccccc3c2=O)c(C)c1 | 3.6% | 5.2% | nt | 9.0% | nt | nt
CCCOc1ccccc1C1NC(=O)NC(C)=C1C(=O)OCc1ccccc1 (stereo unspecified) | ? | 0.1% | -8.2% | 10.3µM* | 0.6% | -3.3
Cc1ccccc1N=Nc1ccc(O)c2ncccc12 | -17.3% | 9.3% | ? | -21.1% | -94.5% | 1.3
CC(C)OCCCNC(=O)c1ccc2c(c1)ncn2C1CCCC1 | 0.8% | -0.5% | 10.0% | 18.3% | 11.2µM* | -0.1
O=C(c1ccc(Cn2c(=O)[nH]c3ccsc3c2=O)cc1)N1CCN(c2ccccc2)CC1 | -4.8% | 0.4% | -2.3% | ? | -30.4% | -0.6
Cc1ccc(Nc2ncccc2C(N)=O)cc1[N+](=O)[O-] | 1.3% | 4.2% | ? | ? | 5.62µM* | -4.5
C=CCSc1ncc(-c2ccccc2)cn1 | 0.3% | 2.7% | ? | ? | 80.2% | 1.8
COc1ccc(-c2cc3ccc(OC)cc3cn2)cc1 | 3.8% | 9.7% | ? | ? | ? | -0.5
O=C(NCCc1nc2ccccc2n1CCCOc1ccc2ccccc2c1)C1CCCCC1 | -1.3% | nt | nt | 0.0% | -9.2% | nt
Cc1cccc(NC(=O)Cn2cc(C(=O)c3ccco3)c3ccccc32)c1C | -22.4% | 4.4% | nt | 20.6µM* | nt | nt
CN(C)c1ccc(/C=C2/C[N+](C)(C)C/C(=C/c3ccc(N(C)C)cc3)C2=O)cc1 | 14.6µM* | 25.2% | nt | ? | -70.8% | 8.4
CSc1c(C#N)c(N)nc2sc(C(=O)c3ccccc3)c(N)c12 | -19.1% | ? | -2.2% | -6.5% | 6.4% | 275.0*
Cc1c(C)c2cccnc2c2ncccc12 | 5.8µM* | 4.4% | -33.1% | ? | -70.5% | -1.0
CC(C)(C)OC(=O)N/N=C\c1ccc(OC(=O)c2ccco2)cc1 | 2.7% | 3.0% | 22.5% | ? | 7.94µM* | -0.6
CCOC(=O)c1cnc(SCC(=O)Nc2cc(OC)cc(OC)c2)nc1N | -8.0% | 0.5% | -4.8% | ? | -55.2% | -3.4
Cc1cc(O)c(C(c2ccccc2)N2CCC(C)CC2)c(=O)n1Cc1ccco1 (stereo unspecified) | 2.6% | 0.3% | nt | nt | 3.3% | nt
COc1ccc(Nc2nc(C)nc3sc4c(c23)CCC4)cc1O | -12.7% | 6.31µM* | 1.6% | -1.2% | -53.9% | -0.3
SMILES | A549 tox | Nrf2 ARE act | p53 reactivation | Nrf2 inh | BRCA1 expr act | IL2 activator
Cc1c(Cl)cccc1NC(=O)CSc1nc(=O)n(Cc2ccco2)c2c1CCC2 | -2.6% | 7.6% | nt | nt | -10.9% | nt
CCOC(=O)c1cc(C)n(Cc2cccc(OC)c2OC)c1C | -22.7% | -0.4% | -0.5% | 23.1µM* | -51.0% | -1.0
O=C(Nc1cccc(C(F)(F)F)c1)C1CCN(S(=O)(=O)c2ccc(N3CCCC3=O)cc2)CC1 | ? | -0.3% | -8.9% | 13µM* | -43.1% | -5.9
CC(C)(C)Nc1nc(N2CCCC2)nc(N2CCCC2)n1 | 14.6µM* | 0.2% | 3.1% | ? | -31.9% | -0.5
CC(=O)c1ccc(NC(=O)CSc2nccn2CCc2ccccc2)cc1 | -1.7% | 1.9% | ? | ? | 12.6µM* | -0.2
CN(C)S(=O)(=O)N(CC(=O)NCCSCc1cccc(Cl)c1)c1ccccc1 | -1.3% | 5.2% | nt | -5.9% | -12.7% | nt
O=C(Nc1ccccc1C(=O)Nc1nnc(C(F)(F)F)s1)c1ccccc1 | 13µM* | 0.3% | 10.3% | ? | -65.9% | 1.3
O=S1(=O)C=C(Sc2nc3cc(Cl)ccc3o2)c2ccccc21 | ? | 8.91µM* | -33.2% | ? | -98.8% | -0.8
COc1ccc(S(=O)(=O)N2CCN(CCOc3ccccc3Cl)CC2)cc1OC | 2.5% | 2.2% | -10.5% | ? | 0.1% | -0.3
Cc1ccc(Nc2c(-c3ccccn3)nc3ccc(Br)cn23)cc1 | 1.3% | 0.3% | nt | 4.0%[9.27 µM] | nt | nt
COc1cccc(C(=O)O/N=C(\N)c2ccncc2)c1 | -0.5% | 16.5% | 2.2% | ? | 10µM* | -1.8
Cc1ccc(-c2nc(CS(=O)CC(=O)NCCc3ccc(Cl)cc3)c(C)o2)cc1 (stereo unspecified) | 1.2% | 4.4% | nt | ? | nt | nt
CCC(CC)C(=O)N1c2ccccc2C(C)(c2ccccc2)CC1(C)C (stereo unspecified) | -1.2% | 0.1% | nt | -13.1% | nt | nt
O=S(=O)(c1cccs1)N1CCN(CCOc2ccc(Cl)cc2)CC1 | -23.5% | -0.8% | -2.7% | 14.6µM* | -21.6% | 8.0
Cc1ccc(CNC(=O)Cn2ccn(-c3ccc(F)cc3)c(=O)c2=O)cc1 | -11.6% | -0.4% | nt | -16.3% | nt | nt
Cc1cccc(N(CC(O)CON=C2c3ccccc3-c3ccccc32)S(C)(=O)=O)c1 (stereo unspecified) | ? | 3.0% | -5.4% | 18.4µM* | -51.9% | -0.6
O=c1c(-c2nnc(SCc3ccc(Cl)cc3)o2)cccn1Cc1ccccc1 | ? | -0.2% | -7.3% | 20.6µM* | -53.0% | 1.4
CCN(CC)CCNC(=O)c1cc2c(=O)n(C)c3cc(Cl)ccc3c2s1 | 9.2% | -0.6% | nt | ? | 6.6% | nt
COc1ccccc1-n1c(=O)c2c3c(sc2n(C)c1=O)CN(C(C)=O)CC3 | -0.6% | 6.7% | nt | nt | nt | nt
CC1=C(C(=O)OCc2ccc3c(c2)OCO3)C(c2ccccc2OCc2ccccc2)NC(=O)N1 (stereo unspecified) | -20.7% | -0.3% | -5.9% | 13µM* | -37.4% | 6.1
Cc1ccc2c(c1)nc(SCC(O)c1ccc(Br)cc1)n2C (stereo unspecified) | 6.8% | 19.0% | nt | 4.8% | nt | nt
